Experimental data as given in the supplement of paper PMC13380429.
Unmarked numbers belong to inactive results.

Tested on: Vero E6 infected with SARS-CoV-2
Assay: inhibition of SARS-CoV-2 cytopathic effect; higher = more antiviral protection, active = above 15
Settings: 48 h

Row | SMILES | inhibition of SARS-CoV-2 cytopathic effect (1 nM) | inhibition of SARS-CoV-2 cytopathic effect (8.33 nM) | inhibition of SARS-CoV-2 cytopathic effect (100 nM) | inhibition of SARS-CoV-2 cytopathic effect (833.33 nM) | inhibition of SARS-CoV-2 cytopathic effect (10000 nM)
1 | CC(C)(C)/[N+]([O-])=C/c1ccc(S(=O)(=O)O)cc1S(=O)(=O)O | -1.02% | -0.15% | -0.41% | 0.47% | 0.8%
2 | Cc1[nH]c2ccc(O)cc2c1CCN [2-methyl-5-hydroxytryptamine] | -3.47% | -2.58% | -4.33% | -12.8% | -2.37%
3 | O=C1CNC(=O)CN1 [piperazinedione] | -1.5% | -0.79% | -1.97% | -2.42% | -2.4%
4 | CC(=O)OC[C@H]1O[C@@H]([S-])[C@H](OC(C)=O)[C@@H](OC(C)=O)[C@@H]1OC(C)=O.CCP(CC)CC.[Au+] [auranofin] | 3.21% | 4.4% | 7.71% | 18.4% (active) | -21.1%
5 | CN(C)C(=O)Oc1cc(OC(=O)N(C)C)cc(C(O)CNC(C)(C)C)c1 (stereo not given) [bambuterol] | -2.95% | -0.79% | -1.68% | -1.56% | -1.86%
6 | CC(C)N1CCN(c2ccc(OCC3COC(Cn4cncn4)(c4ccc(Cl)cc4Cl)O3)cc2)CC1 (stereo not given) [terconazole] | 1.55% | 0.07% | 4.2% | -1.24% | 11.5%
7 | Cc1[nH]c2ccc(F)cc2c1-c1nc2c3cccnc3c3ncccc3c2[nH]1 | 0.2% | 1.01% | 0.29% | -0.86% | 2.7%
8 | N#C/C(=C1/SCC(c2ccccc2Cl)S1)n1ccnc1 (stereo not given) [lanoconazole] | 0.51% | 2.17% | 4.14% | 0.83% | 0.48%
9 | O=C(O)CCc1c(C(=O)O)[nH]c2cc(Cl)cc(Cl)c12 | 0.7% | 2.79% | 1.68% | -2.26% | 0.81%
10 | O=C1c2ccccc2C(=O)C1c1ccccc1 [phenindione] | -1.88% | -1.11% | -1.06% | -1.97% | -3.42%
11 | CCN(CC)CCOc1ccc(/C(=C(\Cl)c2ccccc2)c2ccccc2)cc1 [clomifene] | 0.1% | 1.97% | 2.27% | 3.88% | 21.1% (active)
12 | COc1ccc(S(=O)(=O)N(C(C)=O)c2ccccc2/C=C/c2cc[n+]([O-])cc2)cc1 | 2.08% | 0.26% | -2.17% | -2.71% | -2.49%
13 | CN(C)/C=N/c1c(I)cc(I)c(CCC(=O)O)c1I [iopodic-acid] | -3.57% | 0.15% | -0.76% | 0.26% | -2.24%
14 | CS(=O)(=O)N1CCN(Cc2cc3nc(-c4cccc5[nH]ncc45)nc(N4CCOCC4)c3s2)CC1 | -1.74% | -2.51% | 6.27% | -5.78% | 3.43%
15 | CN1CCN(CCCN2c3ccccc3Sc3ccc(S(=O)(=O)N(C)C)cc32)CC1 [thioproperazine] | 0.81% | 6.36% | 5.52% | 0.03% | 1.7%
16 | Cc1ncc(C[n+]2csc(CCO)c2C)c(N)n1 [thiamine] | -3.81% | -0.57% | -1.61% | -1.44% | 0.13%
17 | CC[C@H]1OC(=O)C[C@@H](O)[C@H](C)[C@@H](O[C@@H]2O[C@H](C)C[C@H](N(C)C)[C@H]2O)[C@@H](CC=O)C[C@@H](C)C(=O)/C=C/[C@]2(C)O[C@H]2[C@@H]1C [rosamicin] | 1.84% | 0.4% | -1.22% | 2.62% | 9.6%
18 | c1cn2cc(-c3ccc4cn[nH]c4c3)nc(Nc3ccc(N4CCOCC4)cc3)c2n1 | -4.37% | -3.35% | -4.69% | 0.03% | -4.57%
